# PAFAH2 FP inh – PAFAH2 (human) inhibition | recombinant PAFAH2, FP-rhodamine activity probe, fluorescence polarization | inhibition, % at 3.39 µM | 340,000 tested, 0.99% active | AID 492956;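 active = inhibition above the mean over all tested compounds plus 3 SD, cut at about 30% in these data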;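 note: inhibitors block probe labeling of enzyme so polarization drops; 0% = enzyme with DMSO and 100% = wells lacking PAFAH2 protein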
# PKA-R1A activ – activators of PKA-R1A complex; P00514+P68181; PKA-R1A dissociation, Cy5-IP20 fluorescence polarization; scaled: DMSO 0%, 113 µM cGMP 100%; activation, % at 11.4 µM; 340,000 tested, 0.083% active; AID 504707;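 active = percent activation above the mean of all tested compounds plus 3 SD, cut at about 19% in these data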;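 note: higher means more PKAc released from R1A so a rise in polarization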
# PKA-R2B act – PKA-R2B complex activation. P22694+P31323. activation, % at 11.4 µM. 340,000 tested, 0.079% active. PKA-R2B holoenzyme dissociation, Cy5-IP20 fluorescence polarization; R2B truncated from residue 108, S112A mutant; 0% DMSO only, 100% 113 µM cGMP. AID 504700;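 active = activation above a cutoff set at the mean over all compounds plus 3 SD, cut at about 18% in these data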;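 note: higher means more holoenzyme dissociation and a rise in polarization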
# Target sequence (P31323 whole entry, looked up, other chains not shown, the tested form may be a part): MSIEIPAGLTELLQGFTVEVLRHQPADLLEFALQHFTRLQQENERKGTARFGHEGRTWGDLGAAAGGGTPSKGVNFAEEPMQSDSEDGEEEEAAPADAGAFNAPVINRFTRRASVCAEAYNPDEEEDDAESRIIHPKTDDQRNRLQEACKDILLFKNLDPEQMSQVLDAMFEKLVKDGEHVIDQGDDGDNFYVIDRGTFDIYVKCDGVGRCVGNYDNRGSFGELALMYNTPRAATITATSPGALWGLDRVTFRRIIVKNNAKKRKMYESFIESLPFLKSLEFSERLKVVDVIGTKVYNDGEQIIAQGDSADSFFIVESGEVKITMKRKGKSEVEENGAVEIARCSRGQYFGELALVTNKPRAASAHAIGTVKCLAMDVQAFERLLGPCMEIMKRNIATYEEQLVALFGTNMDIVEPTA
# PAFAH1B3 FP inh – PAFAH1B3 (human) inhibition. Q15102. recombinant PAFAH1B3, FP-rhodamine probe, fluorescence polarization. inhibition, % at 3.39 µM. 340,000 tested, 0.28% active. AID 492972;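 active = inhibition above the screen-wide average of all tested compounds plus 3 SD, cut at about 25% in these data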;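 note: 0% = enzyme with DMSO only and 100% = wells lacking PAFAH1B3 protein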
# Target sequence (Q15102 whole entry, looked up): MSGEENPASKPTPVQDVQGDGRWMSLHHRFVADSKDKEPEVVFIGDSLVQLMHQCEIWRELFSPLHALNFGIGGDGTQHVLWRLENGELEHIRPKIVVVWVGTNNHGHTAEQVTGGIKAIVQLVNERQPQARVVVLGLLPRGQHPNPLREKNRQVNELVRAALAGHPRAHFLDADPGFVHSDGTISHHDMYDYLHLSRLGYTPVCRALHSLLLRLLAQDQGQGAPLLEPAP
# PAFAH1B2 FP inh – inhibitors of human PAFAH1B2; inhibition, % at 3.39 µM; 340,000 tested, 1.2% active; AID 492953; P68402; recombinant PAFAH1B2, FP-rhodamine activity probe, fluorescence polarization;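 active = inhibition above the mean of all tested compounds plus 3 SD, cut at about 24% in these data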;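 note: 0% = enzyme with DMSO and 100% = wells lacking PAFAH1B2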
# pPAFAH FP inh – inhibitors of human plasma PAF acetylhydrolase (pPAFAH); Q13093; 330,000 tested, 1.5% active; inhibition, % at 3.39 µM; AID 463082; recombinant pPAFAH, FP-rhodamine probe fluorescence polarization;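 active = inhibition above the mean inhibition across the screen plus 3 SD, cut at about 25% in these data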;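 note: inhibitors block binding of the rhodamine activity-based probe so polarization drops; 0% = enzyme with DMSO and 100% = wells lacking pPAFAH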
# PAFAH2 FP conf – PAFAH2 (human) inhibition, confirmed; shares compounds with PAFAH2 FP inh; AID 493030; inhibition, % at 3.39 µM; 2,300 tested, 65% active; recombinant PAFAH2, FP-rhodamine activity probe, fluorescence polarization;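 active = mean inhibition over three repeats above a set limit taken from the earlier primary screen, cut at about 30% in these data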;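 note: inhibitor blocks binding of rhodamine activity probe so polarization falls; 0% = enzyme with DMSO and 100% = wells lacking PAFAH2 protein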
# * marks the source's active call; other numbers are inactive results; · = no result given. Only some compounds are listed: those with a hit (about 2.6% of all), similar ones and a draw of the others.
SMILES,PAFAH2 FP inh,PKA-R1A activ,PKA-R2B act,PAFAH1B3 FP inh,PAFAH1B2 FP inh,pPAFAH FP inh,PAFAH2 FP conf
O=c1nccc(SCc2ccc(Cl)cc2Cl)[nH]1,2,-10,-4,7,13,5,·
Cc1ccc(C(=O)OCC(=O)NC2CC2)cc1S(=O)(=O)N1CCOCC1,51*,10,3,4,-5,12,32*
CCN(CC)S(=O)(=O)c1cccc(NC(=O)COC(=O)C2=COCCO2)c1,30*,8,7,15,9,6,11
O=C(c1cccs1)N1C[C@@H](O)[C@H](n2cc(-c3ccc(F)cc3)nn2)C[C@@H]1c1ccccc1,·,-10,-19,·,·,·,·
O=C(CN(Cc1cccs1)C(=O)CNS(=O)(=O)c1ccc(Cl)cc1)NCc1ccco1,30*,8,10,1,16,5,28
O=C(N/N=C/c1coc2ccccc2c1=O)c1ccncc1,-2,1,-4,13,7,·,·
CC1Cc2ccccc2N1C(=O)COC(=O)c1ccc(Cl)c(S(=O)(=O)N2CCOCC2)c1 (configuration not stated),10,-3,2,5,1,12,·
Cc1cc(-c2ccccc2)nc(N/N=C/c2ccc(O)cc2O)n1,7,-5,-7,13,9,20,·
Cc1ccc2nc(NC(=O)C3CCN(C(=O)c4ccc(F)cc4)CC3)sc2c1,-5,-1,3,-3,2,6,·
Cc1cc(C)cc(N(CC(=O)N2CCCC2)S(C)(=O)=O)c1,-7,-6,-7,1,5,7,·
Cc1occc1C(=O)NNC(=O)Nc1ccc(F)cc1F,4,0,-2,11,-3,1,·
COc1ccc2[nH]c3c(c2c1)CCNC3=O,3,6,-6,15,9,8,·
COc1cc(/C=C/C(=O)OCC(=O)Nc2ccc3c(c2)OCCO3)ccc1OCC#N,42*,-6,-8,4,-2,-4,51*
CCc1ccc(C(=O)NCC2(c3ccccc3)CCOCC2)o1,-4,7,-1,6,1,·,·
CCN(CC)S(=O)(=O)c1cccc(C(=O)N/N=C/c2cc(OC)c(O)c(OC)c2)c1,2,3,-6,-5,6,7,·
CC1CCCC(NC(=O)c2ccc3c(c2)OCO3)C1C (configuration not stated),11,-4,-3,8,7,1,·
Cc1ccc(C(=O)c2ccccc2C(=O)OCC(=O)NC(C)(C)C)cc1,62*,-8,-4,9,0,1,51*
Clc1ccc(C2Nc3cccc4cccc(c34)N2)c(Cl)c1,5,-2,-13,11,9,·,·
CC1C(=O)Nc2ccc(S(=O)(=O)N3CCCCCC3)cc21 (configuration not stated),-9,-7,7,6,1,4,·
COc1cc2nc(CCc3ccccc3)oc(=O)c2cc1OC,36*,6,4,3,13,6,22
CCCS(=O)(=O)c1c(S(=O)(=O)CCC)c2ccc(C(N)=O)cn2c1C(=O)c1ccccc1,34*,-13,6,3,-4,·,24
CC1Cc2ccccc2N1S(=O)(=O)c1cccc(C(=O)OCC(=O)NCc2ccco2)c1 (configuration not stated),33*,-1,6,4,10,18,22
O=C(Oc1ccc(Cl)cc1)N1CCOCC1,11,1,8,10,1,8,·
COc1ccccc1/C=C/C(=O)OCC(=O)Nc1ccc2c(c1)OCCO2,80*,6,3,5,-1,16,78*
Cc1nc(-c2ccccc2)cc(=O)[nH]1,10,2,3,16,2,1,·
SMILES,PAFAH2 FP inh,PKA-R1A activ,PKA-R2B act,PAFAH1B3 FP inh,PAFAH1B2 FP inh,pPAFAH FP inh,PAFAH2 FP conf
Cc1ccc(C(=O)OCC(=O)NCCc2ccccc2)cc1S(=O)(=O)N1CCOCC1,23,1,-14,2,-4,13,·
O=C(O)CN1C(=O)/C(=C\c2cc(Br)ccc2OCc2ccc(Cl)cc2)SC1=S,32*,-8,8,9,20,·,20
O=C(NC1CCN(S(=O)(=O)c2ccccc2)CC1)c1ccc(F)cc1,7,-9,12,9,1,1,·
O=C(COC(=O)CCC(NC(=O)OCc1ccccc1)C(=O)OCC(=O)Nc1ccccc1)Nc1ccccc1 (configuration not stated),70*,-10,-7,-8,6,3,84*
CN(C)S(=O)(=O)c1cc(NC(=O)COC(=O)c2ccc3c(c2)OCO3)ccc1Cl,57*,-6,-5,8,4,-1,78*
Cc1nc(-c2cccc(S(=O)(=O)N3CCOCC3)c2)cs1,0,-1,-5,4,6,2,·
COc1ccc(S(=O)(=O)NC(C)C(=O)O)cc1 (configuration not stated),11,-6,4,15,3,0,·
CO[C@H]1/C=C/O[C@@]2(C)Oc3c(C)c(O)c4c(O)c(c(C=NN5CCN(C)CC5)c(O)c4c3C2=O)NC(=O)/C(C)=C\C=C\[C@H](C)[C@H](O)[C@@H](C)[C@@H](O)[C@@H](C)[C@H](OC(C)=O)[C@@H]1C,3,-4,4,11,8,18,·
O=C(Cn1c(=O)sc2ccccc21)Nc1ccc(O)cc1,31*,-4,-9,10,4,-5,29
COCCN(C(=S)Nc1c(C)cc(C)cc1C)C(C)c1cccs1 (configuration not stated),31*,-6,-9,5,2,7,28
Cc1ccc(Nc2nc(C)cc(C)c2C#N)c(C)c1,·,7,0,·,·,·,·
CC1=NN(c2ccccc2)C(=O)/C1=C\c1ccc(Br)s1,33*,-2,4,13,6,4,11
Cc1cc(C)cc(C(=O)OCC(=O)NCc2cccs2)c1,10,-5,-10,2,-2,5,·
COc1ccc(-c2c(NCCc3ccccc3)c(=O)c2=O)cc1,0,1,5,13,1,1,·
O=C(COC(=O)c1ccc(O)cc1)Nc1ccccc1[N+](=O)[O-],69*,-5,-1,6,0,0,67*
Oc1c(Br)cc(/C=N/n2c(-c3ccccc3)n[nH]c2=S)cc1Br,9,-2,-15,4,-2,·,·
CC(C)=CCC/C(C)=C/CNC(=O)C[C@H]1C[C@H](C(=O)N(C(C)C)C(C)C)[C@@]2(C)c3[nH]c4ccc(Cl)cc4c3CCN2C1=O,-4,-7,-2,7,3,2,·
CC1CCCCC1NC(=O)COC(=O)c1ccc2ncsc2c1 (configuration not stated),84*,-11,-4,11,7,-3,78*
CC(C)=CC(=O)OCC(=O)Nc1ccc(SC(F)F)cc1,78*,-3,4,1,0,21,85*
O=C(COC(=O)c1ccccc1)NCc1cccs1,36*,-3,4,13,0,9,20
